# This is a sample that favours compounds with a hit; in the whole collection about 19% have one here.
# Chronic BCR inh = blocks chronic active B-cell receptor signaling; ABC-DLBCL IkBa-CBG/CBR reporter, luminescence ratio, 4 h; Potency, µM (series often up to 46.1 µM), usual class: inhibitors; 0.05% of 340,000 active; active = well fitted inhibition curve with a large enough effect in the signal ratio, with a control signal flat, not every such curve was filed as active; inconclusive = small, poorly fitted or top-dose-only effect, or effect the other way, or a change in a side signal; the % refers to the signal ratio
#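 TMD8 ABC-DLBCL cells carrying doxycycline-inducible green luciferase fused to IkappaBalpha plus unfused red luciferase were exposed to compounds (up to 46 uM) for 4 hrs at 37C. Activity came from the overlap-corrected green/red luminescence ratio.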
# DT40 TDP1 CPT = growth inhibition of DT40 Tdp1-/-;hTDP1 cells with camptothecin (screen for TDP1 inhibitors). Potency, µM (top dose mostly 46.2 µM), usual class: inhibitors. AID 686979. chicken DT40 Tdp1-/-;hTDP1 cells + 20 nM CPT, ATP luminescence, 48 h. 12% of 420,000 active; note: nearly all actives have a fitted effect of over 55% in size
#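 Chicken DT40 Tdp1-/- cells stably complemented with human TDP1 were seeded at 400 cells/well in medium containing 20 nM camptothecin, exposed to pin-transferred compounds, and grown at 37 °C for at least 48 hr. Viability was read as ATP luminescence.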
# IL1B secr inh = inflammasome signaling inhibition, IL-1 beta readout | THP-1 LPS/ATP IL-1B secretion, AlphaLISA, 16 h; hits give low values | activity change, % at 57.5 µM | 4.7% of 360,000 active | AID 743279; in the data active = activity change below about -50%; inconclusive = mostly about -30% to -49%
#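 Secreted IL-1B measured by AlphaLISA bead assay after 16 h compound exposure of THP-1 cells; compounds (final up to 57.5 uM) added 1 h before LPS (250 ng/mL) and ATP (1.25 mM) stimulation; lower signal means less secretion.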
# SW480 rerep = inducers of DNA re-replication in SW480 colon cancer cells; SW480 DNA re-replication, Hoechst DNA content imaging, 48 h; Potency, µM (doses to about 46.1 µM), usual class: activators; 1.8% of 340,000 active; AID 624297; note: nearly all actives have a fitted effect of over 55% in size
#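 Readout is total intensity of Hoechst-stained nuclei, excited at 405 nm and collected at 500-530 nm. Compound treatment lasted 48 hr at 37 C in 5% CO2 before staining.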
# TDP1 cell noCPT = qHTS for Inhibitors of human tyrosyl-DNA phosphodiesterase 1 (TDP1): qHTS in cells in absence of CPT. DT40 Tdp1-/- hTDP1 cells, no CPT, ATP luminescence, 48 h. Potency, µM (doses to about 46.2 µM), hits mostly inhibitors. 15% of 420,000 active; note: nearly all actives have a fitted effect of over 55% in size
#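 Compound effects on proliferation are scored in DT40 Tdp1-/-;hTDP1 cells in the absence of CPT. ATP levels (CellTiter-Glo luminescence) are recorded after a ≥48 hr, 37 °C incubation.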
# MCF10A rerep = DNA re-replication induction in MCF 10a cells; MCF 10A DNA re-replication, Hoechst nuclear intensity, 48 h; Potency, µM (series often up to 46.1 µM), hits mostly activators; AID 624296; 2.9% of 350,000 active; note: nearly all actives have a fitted effect of over 50% in size
# Hits are given with their value; n = inactive; u = inconclusive; x = no result shown; ! = not active in a repeat; [ ] = another dose, or the depositor's remark. Unless noted, calls come from the whole dose curve; as a rule, active = well fitted curve in the direction sought with a large enough effect; inconclusive = small, poorly fitted or top-dose-only effect, or another doubt; inactive = no such curve, though single readings can be large; an effect the other way counts as inactive or inconclusive.
SMILES,Chronic BCR inh,DT40 TDP1 CPT,IL1B secr inh,SW480 rerep,TDP1 cell noCPT,MCF10A rerep
CSc1nc2nc3c(cc2c(=O)n1-c1ccccc1C)CCCC3,n,7.31µM,n,n,7.31µM,n
O=C(Nc1ccc(F)c(Cl)c1)N1CCCCCC1,n,n,n,n,n,n
Cc1ccc2oc(C(=O)NCc3ncc(C)[nH]3)c(C)c2c1,n,5.17µM,n,16.4µM,u,u
CC(C)=C[C@H]1C[C@H](C)[C@H]2CC[C@H](C)c3c(O[C@@H]4OC[C@@H](O)[C@H](O)C4O)c(O)c(C)c1c32 (some centres not stated),n,n,-74.2,n[9.22 µM],u,20.6µM
O=C1Nc2ccc3c(c2C1=Cc1cc2c(cc1Br)OCO2)OCO3,x,3.26µM,n,18.4µM,4.61µM,5.17µM
Cc1sc(NC(=O)c2ccccc2)c(C(=O)c2ccccc2)c1C,u,u,u,n,u,n
CC(C)Oc1ccc(CNC(=O)Nc2ccc3c(c2)N(C)C(=O)c2ccccc2S3)cc1,x,u,x,x,23.1µM,x
CCCCN(Cc1ccco1)S(=O)(=O)c1ccc(-c2ccc(=O)[nH]n2)s1,n,u,n,u,u,u
CCCCn1c(=N)n(CC(=O)C(C)(C)C)c2ccccc21,n,23µM,n,n,u,u
C[C@H](CO)N1C[C@H](C)[C@@H](CN(C)S(=O)(=O)c2ccccc2F)Oc2ncc(Br)cc2C1=O,x,n,n,x,n,x
O=C(C1=C[C@H](c2ccc3c(c2)OCO3)C[C@H](OCCCCO)O1)N1CCN(Cc2ccc3c(c2)OCO3)CC1,n,u,u,n,18.4µM,n
COc1ccccc1C(=O)Nc1cccc(C(=O)OCc2cc(=O)n3cc(C)sc3n2)c1,x,n,x,x,n,x
Cc1ccc(C2=NN(CC(=O)O)C(=O)CC2)cc1,n,n,n,n,n,n
CSCCC(C(=O)Nc1c(C)cccc1C)n1c(-c2ccc(-c3ccccc3)cc2)nc2ccccc21 (configuration not stated),x,10µM,n,x,u,x
CC(C)=C1SC(N2CCN(c3ccc(Cl)cc3)CC2)=NC1=O,n,u,-60.4,n,u,n
CS(=O)(=O)c1ccc(-c2cccc3c2OC(CNC(=O)c2cc(C4CC4)[nH]n2)C3)cc1 (configuration not stated),x,n[9.04 µM],x,x,u,x
COc1cc(NC(=O)CSc2ncnc3c2cnn3Cc2ccccc2)cc(OC)c1,n,u,n,n,u,n[0.0737 µM]
Clc1cccc(-c2nc3c4ccccc4ccn3c2Cc2ccccc2)c1,x,u,n,x,u,x
O=C(O)Cn1cnc2c(OCc3ccccc3)ncnc21,n,n,n,n,n,u
O=C(COc1cccc(C(F)(F)F)c1)Nc1ccc(S(=O)(=O)N2CCCC2)cc1,u,23µM,n,n,u,n
Cc1cc(C)c(NC(=O)c2ccc(S(=O)(=O)N(C)C)cc2)c(C)n1,u,n,n,u,n,18µM
COc1cccc(CCNC(=O)c2ccc(Cn3c(SCc4ccccc4)nc4cccnc43)cc2)c1,x,u,x,x,21µM,x
CCOc1ccc2oc(C(=O)N(CCOC)c3c(N)n(CC(C)C)c(=O)[nH]c3=O)c(C)c2c1,n,n,n,n,n,n
NC(=O)C1CN(C(=O)c2nn(Cc3ccccc3)c(=O)c3ccccc23)c2ccccc2O1 (configuration not stated),n,u,n,n,u,n
COC(=O)C1CCN(C(=O)COC(=O)c2oc3ccc(OC)cc3c2C)CC1,n,n,n,n,n,n
O=C1CC(N2CCSCC2)C(=O)N1c1ccc(F)cc1 (configuration not stated),n,n,n,n,n,n
CCc1nc2c(OCc3ccc(C(=O)N(C)C)cc3)cccn2c1N(C)C(=O)c1ccc(C)cc1,x,n,n,x,n,x
Cc1ccccc1-c1cc2nc(OCC3CCCO3)n(C)c(=O)c2s1 (configuration not stated),x,u,n,x,u,x
